The supplement of paper PMC10849652
Of roughly 7,900 targets only a part is listed; those with a hit were picked by preference. About 0.6% of all pairs of compound and target were hits.

Assays:
Experiment in all cases: log2 fold change, soluble protein after heating vs DMSO (PISA); higher = thermal stabilisation; K562 cells, 10 uM, 30 min; active = over 0.2 and 3.5 SD of the protein, either way, in both replicates (recomputed)
[1] = compound: CS(=O)(=O)c1ccc(-c2cnc(N)c(C(=O)Nc3ccccc3)n2)cc1
Summary of the method: (§1)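 K562 cells at 2×10^6 cells/mL were given 10 μM compound for 30 min. Aliquots then went through 3 min of heating across 48°C-58°C, were pooled, and were extracted in PBS with 0.5% NP-40 at 4°C, and the supernatant after 21,000xg for 90 min was quantified by TMTpro 16plex LC-MS/MS with channel sums equalised. Thermal stability relative to control samples, from duplicates, is given as log2 fold change.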

crizotinib = compound: C[C@@H](Oc1cc(-c2cnn(C3CCNCC3)c2)cnc1N)c1c(Cl)ccc(F)c1Cl [crizotinib]
Summary of the method: as §1

[2] = compound: C[C@@H]1COCCN1C2=NC(=NC(=C2)C3(CC3)S(=O)(=O)C)C4=C5C=CNC5=CC=C4
Summary of the method: as §1

[3] = compound: C[C@H](C1=CC=C(C=C1)C(=O)NC2=C3C=CNC3=NC=C2)N
Summary of the method: as §1

duvelisib = compound: C[C@H](Nc1ncnc2nc[nH]c12)c1cc2cccc(Cl)c2c(=O)n1-c1ccccc1 [duvelisib]
Summary of the method: as §1

gandotinib = compound: Cc1cc(Nc2cc(CN3CCOCC3)c3nc(C)c(Cc4ccc(Cl)cc4F)n3n2)n[nH]1 [gandotinib]
Summary of the method: as §1

tozasertib = compound: Cc1cc(Nc2cc(N3CCN(C)CC3)nc(Sc3ccc(NC(=O)C4CC4)cc3)n2)n[nH]1 [tozasertib]
Summary of the method: as §1

[4] = compound: Cc1cc(SCc2sc(-c3ccc(C(F)(F)F)cc3)nc2C)ccc1OCC(=O)O
Summary of the method: as §1

doramapimod = compound: Cc1ccc(-n2nc(C(C)(C)C)cc2NC(=O)Nc2ccc(OCCN3CCOCC3)c3ccccc23)cc1 [doramapimod]
Summary of the method: as §1

ispinesib = compound: Cc1ccc(C(=O)N(CCCN)[C@@H](c2nc3cc(Cl)ccc3c(=O)n2Cc2ccccc2)C(C)C)cc1 [ispinesib]
Summary of the method: as §1

bafetinib = compound: Cc1ccc(NC(=O)c2ccc(CN3CC[C@H](N(C)C)C3)c(C(F)(F)F)c2)cc1Nc1nccc(-c2cncnc2)n1 [bafetinib]
Summary of the method: as §1

[5] = compound: Cc1cccc(CC(=O)N2CCc3c2ccc(-c2cn(C)c4ncnc(N)c24)c3F)n1
Summary of the method: as §1

nilotinib = compound: Cc1cn(-c2cc(NC(=O)c3ccc(C)c(Nc4nccc(-c5cccnc5)n4)c3)cc(C(F)(F)F)c2)cn1 [nilotinib]
Summary of the method: as §1

[6] = compound: Cc1nc(Nc2n[nH]c3c2CN(C(=O)N[C@H](CN(C)C)c2ccccc2)C3(C)C)c2sccc2n1
Summary of the method: as §1

dasatinib = compound: Cc1nc(Nc2ncc(C(=O)Nc3c(C)cccc3Cl)s2)cc(N2CCN(CCO)CC2)n1 [dasatinib]
Summary of the method: as §1

[7] = compound: Cc1ncc(-c2ccnc(Nc3ccc(S(C)(=O)=O)cc3)n2)n1C(C)C
Summary of the method: as §1

[8] = compound: Cn1cc(-c2ccc3c(c2)CCN3C(=O)Cc2cccc(C(F)(F)F)c2)c2c(N)ncnc21
Summary of the method: as §1

[9] = compound: Cn1cc(-c2ccc3nnc(C(F)(F)c4ccc5ncccc5c4)n3n2)cn1
Summary of the method: as §1

tipifarnib = compound: Cn1cncc1[C@@](N)(c1ccc(Cl)cc1)c1ccc2c(c1)c(-c1cccc(Cl)c1)cc(=O)n2C [tipifarnib]
Summary of the method: as §1

mubritinib = compound: FC(F)(F)c1ccc(/C=C/c2nc(COc3ccc(CCCCn4ccnn4)cc3)co2)cc1 [mubritinib]
Summary of the method: as §1

Measured: log2 fold change

RPA1 (UniProt P27694)
inactive: [1] -0.028 | crizotinib -0.019 | [2] -0.199 | [3] 0.036 | duvelisib -0.035 | gandotinib -0.103 | tozasertib 0.015 | [4] 0.022 | doramapimod -0.05 | ispinesib 0.004 | bafetinib 0.029 | [5] 0.019 | nilotinib -0.051 | [6] -0.1 | dasatinib 0.077 | [7] 0.016 | [8] -0.004 | [9] 0.015 | tipifarnib -0.074 | mubritinib 0.026

RBM4 (UniProt Q9BWF3)
Sequence of UniProt Q9BWF3 (Q9BWF3 whole entry, looked up): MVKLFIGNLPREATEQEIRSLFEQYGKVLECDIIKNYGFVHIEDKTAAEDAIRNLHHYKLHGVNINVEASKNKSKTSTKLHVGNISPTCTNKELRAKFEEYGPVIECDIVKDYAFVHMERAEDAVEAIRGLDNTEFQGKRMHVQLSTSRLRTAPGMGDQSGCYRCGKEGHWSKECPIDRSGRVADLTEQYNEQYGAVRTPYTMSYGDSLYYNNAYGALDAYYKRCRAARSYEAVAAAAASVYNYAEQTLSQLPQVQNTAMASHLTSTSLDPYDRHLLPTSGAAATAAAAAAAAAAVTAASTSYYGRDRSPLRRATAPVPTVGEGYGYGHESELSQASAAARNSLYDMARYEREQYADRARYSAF
inactive: [1] -0.024 | crizotinib -0.04 | [2] -0.081 | [3] 0.06 | duvelisib -0.058 | gandotinib -0.037 | tozasertib -0.023 | [4] 0.021 | doramapimod 0.021 | ispinesib -0.094 | bafetinib -0.049 | [5] -0.01 | nilotinib -0.047 | [6] -0.095 | dasatinib -0.033 | [7] -0.039 | [8] -0.054 | [9] -0.063 | tipifarnib -0.013 | mubritinib -0.082

RPS3A (UniProt P61247)
inactive: [1] -0.064 | crizotinib 0.022 | [2] -0.182 | [3] 0.196 | duvelisib -0.09 | gandotinib 0.175 | tozasertib 0.016 | [4] 0.029 | doramapimod 0.044 | ispinesib -0.072 | bafetinib 0.243 | [5] -0.031 | nilotinib 0 | [6] 0.201 | dasatinib 0.099 | [7] -0.033 | [8] -0.127 | [9] -0.045 | tipifarnib 0.096 | mubritinib -0.058

RPS4X (UniProt P62701)
inactive: [1] -0.027 | crizotinib 0.021 | [2] -0.378 | [3] 0.333 | duvelisib -0.211 | gandotinib 0.264 | tozasertib 0.039 | [4] -0.023 | doramapimod 0.18 | ispinesib -0.141 | bafetinib 0.332 | [5] 0 | nilotinib 0.051 | [6] 0.206 | dasatinib 0.061 | [7] -0.048 | [8] -0.251 | [9] -0.079 | tipifarnib 0.112 | mubritinib -0.105

SERPINA7 (UniProt P05543)
inactive: [1] -0.16 | crizotinib 0.133 | [2] -0.095 | [3] 0.257 | duvelisib -0.201 | gandotinib -0.02 | tozasertib -0.046 | [4] -0.158 | doramapimod 0.217 | ispinesib 0.068 | bafetinib -0.191 | [5] -0.152 | nilotinib 0.05 | [6] 0.115 | dasatinib 0.098 | [7] 0.392 | [8] 0.238 | [9] 0.001 | tipifarnib 0.104 | mubritinib -0.247

SIDT2 isoform 2 (UniProt Q8NBJ9)
Sequence of UniProt Q8NBJ9 (Q8NBJ9 whole entry, looked up): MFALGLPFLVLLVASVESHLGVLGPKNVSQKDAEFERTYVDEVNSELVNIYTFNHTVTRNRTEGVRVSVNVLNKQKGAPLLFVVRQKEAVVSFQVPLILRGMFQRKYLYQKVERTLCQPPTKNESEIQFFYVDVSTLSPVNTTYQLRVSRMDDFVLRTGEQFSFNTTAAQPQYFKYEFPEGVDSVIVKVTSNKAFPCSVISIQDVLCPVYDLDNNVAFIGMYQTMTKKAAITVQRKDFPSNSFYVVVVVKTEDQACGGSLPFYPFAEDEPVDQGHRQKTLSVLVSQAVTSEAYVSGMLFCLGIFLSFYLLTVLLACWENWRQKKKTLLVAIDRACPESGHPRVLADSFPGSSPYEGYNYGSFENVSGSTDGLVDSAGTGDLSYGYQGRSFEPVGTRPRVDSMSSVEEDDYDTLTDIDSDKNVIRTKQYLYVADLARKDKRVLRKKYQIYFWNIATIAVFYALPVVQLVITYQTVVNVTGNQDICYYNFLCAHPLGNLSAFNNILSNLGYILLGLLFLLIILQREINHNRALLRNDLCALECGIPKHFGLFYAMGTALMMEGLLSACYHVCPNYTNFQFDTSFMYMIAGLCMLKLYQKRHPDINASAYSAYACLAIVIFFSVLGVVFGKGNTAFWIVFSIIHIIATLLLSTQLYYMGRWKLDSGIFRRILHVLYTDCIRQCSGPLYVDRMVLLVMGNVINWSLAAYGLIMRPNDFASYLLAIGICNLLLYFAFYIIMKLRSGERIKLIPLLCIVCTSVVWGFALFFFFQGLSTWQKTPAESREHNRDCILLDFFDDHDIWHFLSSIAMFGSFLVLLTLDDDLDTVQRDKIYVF
inactive: [1] 0.132 | crizotinib -0.026 | [2] -0.017 | [3] -0.004 | duvelisib 0.059 | gandotinib 0.006 | tozasertib 0.004 | [4] -0.186 | doramapimod 0.254 | ispinesib -0.143 | bafetinib -0.24 | [5] -0.025 | nilotinib -0.005 | [6] 0.104 | dasatinib 0.041 | [7] 0.025 | [8] -0.003 | [9] 0.038 | tipifarnib 0.073 | mubritinib -0.001

RRAGB (UniProt Q5VZM2)
inactive: [1] 0.016 | crizotinib -0.131 | [2] 0.01 | [3] -0.123 | duvelisib 0.01 | gandotinib -0.008 | tozasertib -0.007 | [4] -0.011 | doramapimod 0.015 | ispinesib -0.065 | bafetinib -0.079 | [5] -0.045 | nilotinib 0.031 | [6] -0.003 | dasatinib 0.041 | [7] 0.009 | [8] 0.06 | [9] 0.043 | tipifarnib -0.025 | mubritinib 0.037

SCAF8 isoform 2 (UniProt Q9UPN6)
Sequence of UniProt Q9UPN6 (Q9UPN6 whole entry, looked up): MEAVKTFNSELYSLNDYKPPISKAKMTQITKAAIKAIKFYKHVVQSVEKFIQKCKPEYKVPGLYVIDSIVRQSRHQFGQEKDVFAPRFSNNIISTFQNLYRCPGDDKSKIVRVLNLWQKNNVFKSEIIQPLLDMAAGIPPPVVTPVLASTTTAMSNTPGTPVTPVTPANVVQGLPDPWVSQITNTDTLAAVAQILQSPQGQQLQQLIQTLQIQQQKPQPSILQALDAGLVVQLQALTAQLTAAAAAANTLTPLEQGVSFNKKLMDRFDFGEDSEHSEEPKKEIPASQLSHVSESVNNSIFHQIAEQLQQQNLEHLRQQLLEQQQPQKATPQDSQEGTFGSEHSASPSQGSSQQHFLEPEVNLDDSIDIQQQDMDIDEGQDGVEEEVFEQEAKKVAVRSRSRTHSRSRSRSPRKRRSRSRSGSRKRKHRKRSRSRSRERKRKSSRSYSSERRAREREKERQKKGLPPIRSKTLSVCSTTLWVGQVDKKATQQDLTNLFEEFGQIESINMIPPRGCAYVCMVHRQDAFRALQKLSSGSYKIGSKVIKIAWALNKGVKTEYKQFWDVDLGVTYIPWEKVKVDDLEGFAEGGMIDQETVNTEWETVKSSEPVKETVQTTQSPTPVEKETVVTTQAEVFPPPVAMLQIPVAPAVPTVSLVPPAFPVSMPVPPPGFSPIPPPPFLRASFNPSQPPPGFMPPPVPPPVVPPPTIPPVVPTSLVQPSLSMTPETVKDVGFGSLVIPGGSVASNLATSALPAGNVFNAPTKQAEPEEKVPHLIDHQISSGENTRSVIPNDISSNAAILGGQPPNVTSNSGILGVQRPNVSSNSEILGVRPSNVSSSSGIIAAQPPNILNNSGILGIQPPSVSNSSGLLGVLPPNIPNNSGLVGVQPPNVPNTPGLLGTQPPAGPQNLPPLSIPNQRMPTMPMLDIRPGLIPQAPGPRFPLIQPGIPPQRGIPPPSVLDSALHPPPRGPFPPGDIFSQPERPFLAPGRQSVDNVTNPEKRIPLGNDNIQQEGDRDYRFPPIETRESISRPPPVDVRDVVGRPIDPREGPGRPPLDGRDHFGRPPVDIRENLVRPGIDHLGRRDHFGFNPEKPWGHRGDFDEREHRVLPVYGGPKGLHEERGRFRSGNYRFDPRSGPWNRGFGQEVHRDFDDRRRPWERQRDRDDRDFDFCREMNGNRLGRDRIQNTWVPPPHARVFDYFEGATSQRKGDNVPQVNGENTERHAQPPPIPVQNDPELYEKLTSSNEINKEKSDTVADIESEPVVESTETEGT
inactive: [1] 0.085 | crizotinib -0.011 | [2] 0.1 | [3] -0.018 | duvelisib 0.053 | gandotinib -0.098 | tozasertib -0.039 | [4] 0.065 | doramapimod 0.003 | ispinesib -0.181 | bafetinib -0.024 | [5] 0.019 | nilotinib -0.032 | [6] -0.208 | dasatinib -0.212 | [7] 0.069 | [8] 0.064 | [9] 0.008 | tipifarnib -0.027 | mubritinib 0.023

RARS2 (UniProt Q5T160)
inactive: [1] -0.026 | crizotinib -0.016 | [2] 0.091 | [3] -0.021 | duvelisib 0.018 | gandotinib -0.075 | tozasertib 0.01 | [4] 0.019 | doramapimod -0.017 | ispinesib -0.033 | bafetinib -0.148 | [5] 0.104 | nilotinib -0.039 | [6] 0.019 | dasatinib -0.023 | [7] -0.006 | [8] 0.061 | [9] 0.012 | tipifarnib -0.008 | mubritinib 0.075

RECQL (UniProt P46063)
inactive: [1] 0.031 | crizotinib 0.033 | [2] 0.112 | [3] -0.082 | duvelisib 0.051 | gandotinib -0.057 | tozasertib 0.001 | [4] 0.003 | doramapimod -0.011 | ispinesib 0.056 | bafetinib 0.005 | [5] -0.019 | nilotinib 0.025 | [6] 0.006 | dasatinib -0.043 | [7] -0.033 | [8] 0.055 | [9] -0.006 | tipifarnib -0.034 | mubritinib 0.017

RSPRY1 (UniProt Q96DX4)
Sequence of UniProt Q96DX4 (Q96DX4 whole entry, looked up): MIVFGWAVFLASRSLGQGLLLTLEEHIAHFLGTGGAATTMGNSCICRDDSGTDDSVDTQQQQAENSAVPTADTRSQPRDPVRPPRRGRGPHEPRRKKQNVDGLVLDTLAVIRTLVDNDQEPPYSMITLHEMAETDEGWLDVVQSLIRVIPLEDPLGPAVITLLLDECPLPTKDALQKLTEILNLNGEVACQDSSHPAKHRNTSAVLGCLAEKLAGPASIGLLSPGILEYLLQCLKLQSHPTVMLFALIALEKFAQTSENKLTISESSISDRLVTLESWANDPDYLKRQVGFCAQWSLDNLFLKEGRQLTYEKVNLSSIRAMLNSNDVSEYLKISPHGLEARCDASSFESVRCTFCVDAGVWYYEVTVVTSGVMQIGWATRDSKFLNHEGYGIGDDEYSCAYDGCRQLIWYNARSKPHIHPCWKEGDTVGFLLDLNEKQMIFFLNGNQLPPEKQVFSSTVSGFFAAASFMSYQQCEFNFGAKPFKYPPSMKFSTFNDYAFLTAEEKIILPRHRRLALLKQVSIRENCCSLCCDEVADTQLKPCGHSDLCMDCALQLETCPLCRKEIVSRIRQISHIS
inactive: [1] -0.037 | crizotinib 0.11 | [2] 0.02 | [3] -0.006 | duvelisib 0.142 | gandotinib 0.067 | tozasertib -0.053 | [4] 0.012 | doramapimod 0.083 | ispinesib 0.033 | bafetinib 0.052 | [5] -0.05 | nilotinib 0.012 | [6] -0.037 | dasatinib -0.036 | [7] 0.01 | [8] 0.007 | [9] -0.049 | tipifarnib 0.093 | mubritinib -0.039

RARS (UniProt P54136)
Sequence of UniProt P54136 (P54136 whole entry, looked up): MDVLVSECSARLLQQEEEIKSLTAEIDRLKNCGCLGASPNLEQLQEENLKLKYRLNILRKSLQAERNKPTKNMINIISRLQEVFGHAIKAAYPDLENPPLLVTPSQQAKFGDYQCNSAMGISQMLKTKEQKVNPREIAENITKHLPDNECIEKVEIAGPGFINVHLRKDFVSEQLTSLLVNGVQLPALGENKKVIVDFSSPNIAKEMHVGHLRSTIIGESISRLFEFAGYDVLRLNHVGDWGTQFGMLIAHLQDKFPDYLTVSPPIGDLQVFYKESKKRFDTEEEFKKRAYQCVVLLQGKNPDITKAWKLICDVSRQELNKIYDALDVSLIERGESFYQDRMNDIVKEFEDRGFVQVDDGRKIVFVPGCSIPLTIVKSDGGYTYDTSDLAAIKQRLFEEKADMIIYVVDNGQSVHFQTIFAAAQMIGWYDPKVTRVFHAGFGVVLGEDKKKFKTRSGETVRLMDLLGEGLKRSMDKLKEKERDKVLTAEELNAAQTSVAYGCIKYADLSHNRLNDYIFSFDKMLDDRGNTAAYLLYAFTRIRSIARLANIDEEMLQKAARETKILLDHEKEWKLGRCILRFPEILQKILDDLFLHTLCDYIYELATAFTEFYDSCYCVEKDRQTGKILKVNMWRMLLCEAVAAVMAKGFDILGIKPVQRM
active: ispinesib -0.398
inactive: [1] -0.001 | crizotinib -0.266 | [2] -0.099 | [3] 0.373 | duvelisib -0.069 | gandotinib 0.018 | tozasertib -0.028 | [4] 0.132 | doramapimod 0.184 | bafetinib 0.04 | [5] 0.069 | nilotinib -0.057 | [6] -0.021 | dasatinib -0.071 | [7] 0.053 | [8] -0.08 | [9] -0.125 | tipifarnib -0.117 | mubritinib -0.116

RPS14 (UniProt P62263)
inactive: [1] -0.049 | crizotinib -0.075 | [2] -0.22 | [3] 0.183 | duvelisib -0.131 | gandotinib 0.056 | tozasertib 0.016 | [4] 0.023 | doramapimod 0.071 | ispinesib 0.002 | bafetinib 0.265 | [5] -0.061 | nilotinib 0.029 | [6] 0.184 | dasatinib -0.011 | [7] -0.047 | [8] -0.081 | [9] -0.091 | tipifarnib 0.07 | mubritinib -0.05

RNASEH2A (UniProt O75792)
inactive: [1] 0.106 | crizotinib -0.134 | [2] -0.045 | [3] -0.032 | duvelisib 0.011 | gandotinib 0.156 | tozasertib -0.028 | [4] 0.029 | doramapimod -0.023 | ispinesib -0.001 | bafetinib -0.111 | nilotinib -0.025 | [6] 0.024 | dasatinib -0.159 | [7] -0.047 | [8] 0.056 | [9] 0.038 | tipifarnib -0.003 | mubritinib 0.059
active: [5] -0.303

RPS6KA2 isoform 2 (UniProt Q15349)
Sequence of UniProt Q15349 (Q15349 whole entry, looked up): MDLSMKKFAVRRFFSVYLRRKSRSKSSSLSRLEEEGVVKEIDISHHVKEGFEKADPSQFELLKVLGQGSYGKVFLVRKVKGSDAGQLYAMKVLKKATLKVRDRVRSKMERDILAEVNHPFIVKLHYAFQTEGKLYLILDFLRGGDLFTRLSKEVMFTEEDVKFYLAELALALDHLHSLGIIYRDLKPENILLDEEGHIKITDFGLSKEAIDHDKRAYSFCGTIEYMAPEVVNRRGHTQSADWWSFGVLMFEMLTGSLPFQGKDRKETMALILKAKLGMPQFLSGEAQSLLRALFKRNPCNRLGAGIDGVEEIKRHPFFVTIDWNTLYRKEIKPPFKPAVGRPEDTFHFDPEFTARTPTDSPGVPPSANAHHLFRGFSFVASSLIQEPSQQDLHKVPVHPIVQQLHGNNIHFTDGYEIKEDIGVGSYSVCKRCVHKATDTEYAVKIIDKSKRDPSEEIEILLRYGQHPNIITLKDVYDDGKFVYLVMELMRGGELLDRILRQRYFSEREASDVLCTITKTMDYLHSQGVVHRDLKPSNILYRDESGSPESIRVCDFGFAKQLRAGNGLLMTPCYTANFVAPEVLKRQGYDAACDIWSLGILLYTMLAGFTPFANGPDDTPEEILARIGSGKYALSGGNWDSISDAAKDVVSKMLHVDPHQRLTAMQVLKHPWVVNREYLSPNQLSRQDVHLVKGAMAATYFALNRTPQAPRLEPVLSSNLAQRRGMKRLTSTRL
inactive: [1] 0.026 | crizotinib -0.148 | [2] 0.128 | [3] -0.057 | duvelisib 0.047 | gandotinib -0.048 | tozasertib 0.042 | [4] 0.063 | doramapimod -0.057 | ispinesib -0.058 | bafetinib -0.112 | [5] 0.15 | nilotinib 0.008 | dasatinib -0.228 | [7] -0.013 | [8] 0.001 | [9] 0.021 | tipifarnib -0.069 | mubritinib 0.085
active: [6] -0.571

RSRC1 (UniProt Q96IZ7)
Sequence of UniProt Q96IZ7 (Q96IZ7 whole entry, looked up): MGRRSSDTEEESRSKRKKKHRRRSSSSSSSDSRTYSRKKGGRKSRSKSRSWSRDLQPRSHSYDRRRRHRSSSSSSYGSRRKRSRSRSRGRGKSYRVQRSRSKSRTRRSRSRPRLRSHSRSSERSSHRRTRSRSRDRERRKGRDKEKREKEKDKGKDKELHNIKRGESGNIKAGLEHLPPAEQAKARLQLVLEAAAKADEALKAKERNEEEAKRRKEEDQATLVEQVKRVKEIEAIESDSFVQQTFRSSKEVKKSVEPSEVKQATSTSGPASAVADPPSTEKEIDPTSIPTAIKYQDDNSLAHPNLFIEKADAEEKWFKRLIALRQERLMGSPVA
inactive: [1] 0.007 | crizotinib -0.059 | [2] 0.027 | duvelisib 0.086 | gandotinib 0.176 | tozasertib -0.079 | [4] -0.034 | doramapimod 0.051 | ispinesib 0.037 | bafetinib 0.042 | [5] -0.05 | nilotinib 0.06 | dasatinib 0.028 | [7] -0.024 | [8] 0.003 | [9] -0.021 | tipifarnib 0.038 | mubritinib 0.012
active: [3] -0.386 | [6] -2.01
